Among the test systems are SK-MEL-2 melanoma; EKVX NSCLC; SN12C renal; UO-31 renal; TK-10 renal; ACHN renal; CAKI-1 renal; A498 renal; CCRF-CEM leukemia; MOLT-4 leukemia.
Holding throughout (test): NCI-60 one-dose screen, 48 h (100 = growth as untreated, 0 = no growth, -100 = all killed)
Conditions in all cases: 10 µM unless noted

Molecules are shown by their SMILES. Compounds without any hit were thinned out: in the full panel of roughly 83,000, 20% have a hit.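 In brief: 96-well plates, 48 h treatment, single concentration, percent growth endpoint.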 A number with no mark means an inactive call. Active and inactive are the calls of the source. How the source made its calls: active means growth percent below 10; inactive means the rest.

With `CN(Cc1cccc(C(F)(F)F)c1)C(=O)[C@@H](CC(=O)N1CCC(N2CCCCC2)CC1)N1C(=O)[C@@H](N2C(=O)OC[C@@H]2c2ccccc2)[C@H]1/C=C/c1ccccc1`, the growth was 100% in the assay on SK-MEL-2 melanoma; 89.9% with EKVX NSCLC; 82.6% with SN12C renal; 83.4% in the assay on UO-31 renal; 93.6% with TK-10 renal; 100% in the assay with ACHN renal. For the same compound, the growth was 91.9% in the assay with CAKI-1 renal, 63% with A498 renal, 90.6% in the assay on CCRF-CEM leukemia and 58.3% in the assay with MOLT-4 leukemia.

`CC(C)CCSc1nc(N)nc2nc[nH]c12`: the growth in the assay with SK-MEL-2 melanoma was 109%; with EKVX NSCLC it was 109%; in the assay on SN12C renal, 92.8%; in the assay on UO-31 renal it was 86.1%; in the assay with TK-10 renal, 154%; with ACHN renal, 91.5%. The growth in the assay on CAKI-1 renal was 108%; in the assay on A498 renal, 116%; in the assay with CCRF-CEM leukemia it was 102%; in the assay on MOLT-4 leukemia it was 116%.

`CC(C)=CC/C=C(/C)[C@H]1CC[C@]2(C)[C@@H]1CC[C@@H]1[C@@]3(C)CC/C(=N/O)C(C)(C)[C@@H]3CC[C@]12C`: the growth was 59.2% [100 µM] in the assay on SK-MEL-2 melanoma; 72.2% [100 µM] with EKVX NSCLC; 41% [100 µM] in the assay on SN12C renal; 58.3% [100 µM] in the assay on UO-31 renal; 82% [100 µM] in the assay with TK-10 renal; 54.3% [100 µM] in the assay with ACHN renal. The growth in the assay on CAKI-1 renal is 57.4% [100 µM]; in the assay with A498 renal it was 88.8% [100 µM]; in the assay with CCRF-CEM leukemia, 38.4% [100 µM]; in the assay with MOLT-4 leukemia it was 27.6% [100 µM].

With `COc1ccc(C2CC(c3ccc4ccccc4c3)=NN2c2nc(O)c(C3=c4cc(OC)ccc4=NC3=O)s2)cc1` (stereo not given), the growth with SK-MEL-2 melanoma was -69.6% (active); in the assay on EKVX NSCLC, -67.3% (active); in the assay on SN12C renal it was -56% (active); in the assay on UO-31 renal, -77.3% (active); with TK-10 renal, -71% (active); in the assay with ACHN renal, -51.2% (active). Further, the growth in the assay with CAKI-1 renal is -59.6% (active); in the assay with A498 renal it was -83.2% (active); with CCRF-CEM leukemia it was 8.68% (active); in the assay with MOLT-4 leukemia, -13.2% (active).

Regarding `CCCCC1COc2cccc3c2N1C=C/C3=C\C(=O)n1ccc2ccccc21` (stereo not given), the growth was 70.7% with SK-MEL-2 melanoma; 82.9% in the assay on EKVX NSCLC; 94.7% with SN12C renal; 57.5% in the assay on UO-31 renal; 118% in the assay on TK-10 renal; 88.5% in the assay with ACHN renal. The growth with CAKI-1 renal is 41%; in the assay on A498 renal, 70.1%; in the assay with CCRF-CEM leukemia it was 67%; with MOLT-4 leukemia, 40.9%.

On to `COc1ccc(C(=O)CSc2nnc(-c3cc(-c4ccccc4)nc4ccccc34)o2)cc1`, for which the growth in the assay with SK-MEL-2 melanoma was 129%; in the assay on EKVX NSCLC, 109%; in the assay on SN12C renal it was 97.3%; in the assay with UO-31 renal, 96%; with TK-10 renal it was 116%; in the assay on ACHN renal, 108%. Besides, the growth in the assay on CAKI-1 renal was 95.7%; in the assay with A498 renal, 100%; in the assay on CCRF-CEM leukemia, 112%; in the assay with MOLT-4 leukemia it was 120%.

`CCN(CC)CCCC(C)Nc1ccnc2cc(Cl)c(SCc3ccccc3)cc12` (stereo not given): the growth in the assay on SK-MEL-2 melanoma was -71.1% (active); with EKVX NSCLC, 3.57% (active); with SN12C renal it was 20.4%; in the assay with UO-31 renal, -84.1% (active); with TK-10 renal it was -30.8% (active); in the assay with ACHN renal it was -89.2% (active). Further, the growth in the assay with CAKI-1 renal is -62.2% (active); in the assay with A498 renal, -90.1% (active); in the assay with CCRF-CEM leukemia, -25.9% (active); in the assay on MOLT-4 leukemia, -29.3% (active).

Consider `CCOC(=O)C(c1ccccc1)N1C(=O)c2ccccc2C1=O` (stereo not given), for which the growth is 104% with SK-MEL-2 melanoma; 91.4% in the assay on EKVX NSCLC; 104% in the assay with SN12C renal; 91.4% with UO-31 renal; 106% in the assay on TK-10 renal; 102% with ACHN renal. The growth in the assay on CAKI-1 renal was 86.4%; in the assay with A498 renal it was 89.3%; with CCRF-CEM leukemia, 102%; in the assay on MOLT-4 leukemia, 101%.

As for `O=c1cc(-c2ccccc2)oc2cc(OCc3cn(Cc4ccc(F)cc4)nn3)cc(O)c12`, the growth in the assay on SK-MEL-2 melanoma was -39.8% [100 µM] (active); with EKVX NSCLC it was 60.1% [100 µM]; in the assay with SN12C renal it was 58.1% [100 µM]; in the assay on UO-31 renal it was 67% [100 µM]; in the assay with TK-10 renal it was 0.593% [100 µM] (active); in the assay with ACHN renal, 5.21% [100 µM] (active). For the same compound, the growth is 58.7% [100 µM] with CAKI-1 renal, 63.1% [100 µM] with A498 renal, 109% [100 µM] in the assay with CCRF-CEM leukemia and 95.5% [100 µM] in the assay with MOLT-4 leukemia.

`C=C(C)[C@@H]1CC[C@]2(C(=O)OC)CC[C@]3(C)[C@H](CC[C@@H]4[C@@](C)(CCc5nn[nH]n5)[C@H](C(=C)C)CC[C@]43C)[C@@H]12`: the growth was -60.8% [100 µM] (active) with SK-MEL-2 melanoma; 0.298% [100 µM] (active) in the assay on EKVX NSCLC; -45.6% [100 µM] (active) with SN12C renal; -88.5% [100 µM] (active) with UO-31 renal; 8.06% [100 µM] (active) with TK-10 renal; 3.75% [100 µM] (active) with ACHN renal. Further, the growth in the assay on CAKI-1 renal is -17.2% [100 µM] (active); with A498 renal, -61.5% [100 µM] (active); in the assay on CCRF-CEM leukemia, 1.92% [100 µM] (active); with MOLT-4 leukemia, 0.832% [100 µM] (active).

Values taken from PubChem BioAssay (NCI).
